Screening data (PubChem)
Only some compounds are listed: those with a hit (about 1.2% of all), similar ones and a draw of the others.
pAkt inh – blocks phosphorylation of Akt | Neuro2A IGF-stimulated pAkt S473 HTRF, 20 min; hits give low values | activity change, % for hits at 50 µM | 360,000 tested, 0.32% active; in the data active = activity change below about -80%; inconclusive = mostly about -51% to -80%; note: % is set by controls: 0 for no effect and ±100 for the full control effect
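Single-point screen (50 µM final compound) in Neuro2A cells stimulated 20 min with 6 nM IGF at 37 deg C. After lysis, Ser473-phosphorylated Akt read by HTRF (ex 330 nm, em 615/665 nm) as the 665/615 ratio.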
RXFP1 antag – antagonists of human relaxin receptor RXFP1 | Q9HBX9 | HEK293-RXFP1, relaxin-stimulated cAMP HTRF, 30 min; hits give low values | activity change, negative = inhibition, % at 57.5 µM | 350,000 tested, 0.59% active;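 active = activity change of -60% or lower, but not beyond a set lower limit; inconclusive = change between -60% and -40%, or beyond the set limit; inactive = change above -40%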; note: % is set by controls: 0 for no effect and ±100 for the full control effect
Target sequence (Q9HBX9 whole entry, looked up): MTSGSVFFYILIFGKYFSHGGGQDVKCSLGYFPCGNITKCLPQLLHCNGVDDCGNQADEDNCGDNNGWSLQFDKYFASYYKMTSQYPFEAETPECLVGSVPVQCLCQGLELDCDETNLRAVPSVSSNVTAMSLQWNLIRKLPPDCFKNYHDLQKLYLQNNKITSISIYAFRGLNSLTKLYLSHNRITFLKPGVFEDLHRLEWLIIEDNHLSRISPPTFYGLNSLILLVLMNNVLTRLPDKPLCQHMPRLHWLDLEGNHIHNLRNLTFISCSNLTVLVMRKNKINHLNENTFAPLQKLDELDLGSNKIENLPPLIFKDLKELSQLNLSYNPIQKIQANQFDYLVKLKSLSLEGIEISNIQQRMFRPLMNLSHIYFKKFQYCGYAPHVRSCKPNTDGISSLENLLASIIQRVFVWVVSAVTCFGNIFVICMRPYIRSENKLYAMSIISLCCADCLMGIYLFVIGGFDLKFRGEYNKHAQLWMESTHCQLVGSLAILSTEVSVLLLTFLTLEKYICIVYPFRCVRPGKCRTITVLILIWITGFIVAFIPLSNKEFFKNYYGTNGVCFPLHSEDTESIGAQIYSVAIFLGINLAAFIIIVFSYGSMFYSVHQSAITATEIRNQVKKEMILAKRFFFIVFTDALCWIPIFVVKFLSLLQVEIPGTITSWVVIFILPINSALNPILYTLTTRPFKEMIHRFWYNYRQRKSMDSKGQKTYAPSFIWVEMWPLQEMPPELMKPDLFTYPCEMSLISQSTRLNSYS
gsp agonist – gsp mutant agonism. 340,000 tested, 0.13% active. gsp mutant cells, cAMP HTRF, 30 min. AID 624287. Potency, µM (top dose mostly 76.9 µM), for the others: at the highest dose activation (cAMP increase), hits mostly activators; active = well fitted activation curve with a large enough effect; inconclusive = small, poorly fitted or top-dose-only effect, or another doubt; inactive = no such curve, though single readings can be large or run the other way; cell line not stated here;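 note: phosphodiesterase inhibitor Ro 20-1724 added with compounds to block cAMP breakdown; potency is the fitted concentration of half-maximal effect; nearly all actives have a fitted effect of over 60% in size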
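Cells stably selected in G418 were plated at 2000/well, grown 16-24 hr, then given compounds in DMSO with the PDE inhibitor […] (300 uM solution added) for 30 min at 37C; cAMP was read by HTRF.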
gsp antag – gsp mutant antagonism; gsp-mutant cells, cAMP HTRF, 30 min; Potency, µM (doses to about 76.9 µM), for inactives: top-dose activity change, negative = inhibition, usual class: inhibitors; 340,000 tested, 0.4% active; calls by dose curve; cell line not stated here;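 note: intracellular cAMP measured with PDE inhibitor Ro 20-1724 present during compound exposure; potency is the fitted concentration of half-maximal effect; % is set by controls: 0 for no effect and ±100 for the full control effect; nearly all actives have a fitted effect of over 65% in size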
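G418-selected cells were plated in DMEM/10% FBS for 16-24 h at 37C, then treated with compounds plus the PDE inhibitor […] (300 uM solution added) for 30 min at 37C. Intracellular cAMP was measured by HTRF after 30 min lysis at room temperature.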
RXFP1 ag – RXFP1 (human) receptor agonism | Q9HBX9 | HEK293T-RXFP1 cAMP TR-FRET, 30 min; response scale: percent of porcine relaxin response, buffer zero | Potency, µM (top dose mostly 57.5 µM), for inactives: at the highest dose activation, most hits filed as activators | 370,000 tested, 0.3% active; active = well fitted activation curve with a large enough effect; inconclusive = small, poorly fitted or top-dose-only effect; note: potency is the fitted concentration of half-maximal effect; % is set by controls: 0 for no effect and ±100 for the full control effect; nearly all actives have a fitted effect of over 60% in size
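Agonist response is measured as cAMP accumulation in an RXFP1-transfected HEK293T line under PDE4 inhibition. Values are scaled between buffer-only and 29 nM porcine relaxin, and EC50s come from standard Hill equation fits.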
* = called active by the depositor; i = inactive; u = inconclusive; x = no result given; [ ] = another dose, or the depositor's remark.

SMILES | pAkt inh | RXFP1 antag | gsp agonist | gsp antag | RXFP1 ag
COCCn1c(C)cc(O)c(C(c2ccccc2)N2CCC(C)CC2)c1=O (centres undefined) | x | -4.9 | x | x | 2.7%
CCCCN(C)CCNC(=O)C1CCN(c2nc3ccc(CC)cc3s2)CC1 | x | -21.7 | x | x | -1.8%
O=C(Cn1c(=O)n(Cc2ccco2)c(=O)c2oc3ccccc3c21)Nc1ccc(F)c(Cl)c1 | x | -18.7 | x | x | -2.9%
Cc1ccc2oc(-c3cccc(NC(=O)c4ccc(N5CCC(C)CC5)c([N+](=O)[O-])c4)c3)nc2c1 | x | -17.8 | x | x | 0.4%
COc1ccc(Cn2ccc3nc(C)c(C(=O)Nc4ccc(OC(F)(F)F)cc4)cc3c2=O)cc1 | x | -14.5 | x | x | -0.8%
COc1ccc(S(=O)(=O)N(CC(=O)NCc2cccnc2)Cc2ccccc2)cc1 | i | -3.4 | 1.4%[15.4 µM] | 11.2µM* | 0.2%
Cc1nc2c(C(=O)NCCc3ccccc3)c[nH]n2c(=O)c1Cc1ccccc1F | x | x | x | x | -5.7%
COc1ccccc1C(=O)NC1=NC(c2ccc(Br)cc2)CC(=O)N1 (centres undefined) | x | -10.1 | x | x | 5.0%
CCN(CC)S(=O)(=O)c1cc(NC(=O)c2ccc3c(c2)NC(=O)C(C)S3)ccc1C (centres undefined) | i | -76.3* | -30.3% | u | -0.3%
COc1cc(O)oc1C=Nc1ccc(Cl)cc1 | -119.2%* | 1.9 | 6.2% | 2.9% | 1.9%
Cc1cc(C)c2c(=O)n(CC(=O)Nc3ccc(Cl)cc3)sc2n1 | i | -25.6 | u | -10.7% | 1.1%
CCOC(=O)Cc1nnc2c(Nc3ccc(Cl)cc3)nc3nonc3n12 | i | -14.4 | 5.7% | 35.5µM* | 0.8%
Cc1cccc2c(=O)cc(C(F)(F)F)[nH]c12 | i | -9.3 | 11.8% | -20.6% | -1.4%
COc1cccc(S(=O)(=O)Nc2ccc(C(=O)Nc3ccncc3)cc2)c1 | i | x | -1.4% | -9.3% | -0.3%
N#C/C(=C\Nc1ccccc1O)c1nc2ccccc2o1 | i | u | -5.7% | 50.1µM* | 4.6%
O=C(Nc1c(C(=O)Nc2cccc(F)c2)oc2ccccc12)c1ccc2c(c1)OCO2 | -111.5%* | 6.0 | 46.9% | -1.0% | u
CCC(=O)OCC(=O)c1c(N)n(Cc2ccccc2)c(=O)n(C)c1=O | i | -4.7 | 0.0% | -1.6% | -3.8%
CCC(=O)Nc1ccc(N2CCN(C(=O)c3cccs3)CC2)cc1 | i | 1.5 | 3.1% | -21.2% | 1.0%
Cc1ccc(-c2nc(N)sc2-c2ccccc2)cc1C | i | -83.8* | 1.9% | -7.6% | 1.9%
O=C(Nc1ccccc1)Nc1cccc(Cl)c1 | i | -15.1 | -3.7% | 31.6µM* | -2.3%
COc1ccc(C2=C(Nc3ccc(C)cc3)c3ccccc3C2=O)cc1 | i | -22.5 | 30.8% | -2.8% | 0.5%
C=C1C(=O)c2sccc2C(c2ccc(OC)c(OC)c2)C1COC(C)=O (centres undefined) | i | -103.5* | -65.9% | 4.2% | x
CCc1cccc(N2C(=O)CSC23C(=O)Nc2ccccc23)c1 (centres undefined) | x | x | x | x | 0.8%
CC/C=C(/C(=O)N[C@@H]1C(=O)N2C(C(=O)OCOC(=O)C(C)(C)C)=C(COC(N)=O)CS[C@H]12)c1csc(N)n1 | x | -14.0 | x | x | x
Cc1ccccc1Oc1nnc(-c2cccs2)c2ccccc12 | i | u | 7.8%[15.4 µM] | 25.1µM* | 1.7%
SMILES | pAkt inh | RXFP1 antag | gsp agonist | gsp antag | RXFP1 ag
CO[C@@H]1[C@@H](OC2OC(C)C(OC3CC(C)(O)C(O)C(C)O3)C(N(C)C)C2O)[C@@H](CC=O)C[C@@H](C)[C@@H](OC2CCC(N(C)C)C(C)O2)/C=C/C=C/C[C@@H](C)OC(=O)C[C@H]1OC(C)=O (some centres undefined) | x | -8.9 | x | x | x
CCc1cccc(-n2c(=O)c3cccnc3n2CC(=O)Nc2ccc(OC)c(Cl)c2)c1 | x | -1.3 | x | x | 5.5%
O=C(Nc1ccc(F)c(Cl)c1)c1cc(S(=O)(=O)N2CCCc3ccccc32)ccc1F | x | 3.9 | x | x | -0.4%
Cc1ccc(-c2nc3ccccc3s2)cc1S(=O)(=O)N1CCOCC1 | -90.0%* | -2.5 | 13.3% | 3.9% | 2.7%
COc1ccc(-c2cncnc2-c2ccc(OC)cc2O)cc1 | i | -2.8 | 23.6% | -20.1% | 0.9%
O=C(CSc1nccn1-c1ccc(F)cc1)Nc1ccc(OC(F)(F)F)cc1 | x | -17.9 | x | x | 1.4%
CCC(CC)c1nn2c(N)c(/C=C3\C(C)=Nc4ccccc43)c(=O)nc2s1 | i | -68.6* | -9.8%[15.4 µM] | -15.1% | -1.0%
Fc1ccc(Br)cc1C1C=C(c2ccc(Br)s2)Nc2ncnn21 (centres undefined) | i | -68.2* | -6.3% | u | 8.6%
CCN(C(=O)COC(=O)c1cc(-c2cccs2)nc2ccccc12)C1CCS(=O)(=O)C1 (centres undefined) | i | 24.0 | u | -22.8% | 4.4%
CC1CCc2sc(C(=O)Nc3nnc(SCc4ccc(F)cc4)s3)cc2C1 (centres undefined) | -85.1%* | -5.0 | -13.0% | -2.6%[15.4 µM] | 1.5%
COc1ccc(CCNC(=O)CCc2c(C)nc3c(c(C)nn3-c3ccccc3)c2C)c(OC)c1 | x | -4.8 | x | x | -1.1%
COC(=O)c1cccc(NC(=O)CSc2nnc(COc3ccccc3)n2C)c1 | i | -12.8 | -15.9% | -9.5% | -1.3%
O=C(Nc1nccs1)c1cccc(S(=O)(=O)N2CCOCC2)c1 | -114.0%* | -9.1 | -8.5% | 7.2% | 2.4%
CC1=C(C)C(=O)C(C(CCCCCC(=O)O)c2ccccc2)=C(C)C1=O (centres undefined) | x | -21.0 | x | x | x
Cc1cccc(S(=O)(=O)Nc2nc3ccccc3nc2Nc2ccc3c(c2)OCO3)c1 | i | 6.9 | 18.5%[15.4 µM] | 28.2µM* | -0.1%
CC(C)Oc1ccc(C(CCN)C2CCCCC2)cc1 (centres undefined) | i | -75.2* | -0.3% | 13.3% | 0.4%
COc1ccc(NC(=O)CCCn2c(=O)[nH]c3ccccc3c2=O)cc1 | -109.8%* | -10.5 | -0.4% | 14.5% | -0.2%
O=C1NC(c2ccccc2Cl)Nc2ccccc21 (centres undefined) | -111.2%* | -9.7 | 16.2% | 0.9% | 3.6%
CCN1C(=O)/C(=C/c2cn(-c3ccccc3)nc2-c2cccnc2)SC1=S | i | -2.7 | -3.6% | u | x
CCCn1c2ccccc2c2nnc(SCC(=O)Nc3cccc(C(C)=O)c3)nc21 | x | -19.8 | x | x | 13.4%
COc1ccc(CNC(=O)CCc2nnc3ccc(N4CCC5(CC4)OCCO5)nn23)cc1 | i | 13.9 | 0.1% | 6.4% | u
Cc1ccc2[nH]cc(C(c3ccccc3)c3cccs3)c2c1 (centres undefined) | x | -72.0* | x | x | 5.5%
CSc1nc(SCC(=O)O)c2sc3nc(-c4ccccc4)c4c(c3c2n1)CCC4 | i | 0.4 | u | 6.9% | 28.2µM*
O=C(CN1C(=O)CNC1=O)Nc1cccc(C(F)(F)F)c1 | -100.6%* | -19.9 | -25.5% | 5.0% | 0.6%
COc1ccc(C2(CNC(=O)CCC(=O)O)CCCC2)cc1 | -114.5%* | -2.4 | 14.2% | 0.1% | -0.1%
